Results reported in PubChem BioAssay AID493085 (Broad Institute, 2011).
Screen size: about 2,400 compounds; about 360 (15%) were called active. Roughly 5% stayed inconclusive and do not appear here.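 How the source made its calls: active means falling-signal curve with half-maximal concentration at or below ten times the top tested dose; inconclusive means flat fit at 30 to 70% inhibition, or poor fit; inactive means signal rise, flat within 30%, or potency beyond limit.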 These entries were drawn from the full list. Results with a measured potency or affinity are listed apart.

Assay: Tet-On RFP internal-standard readout, HSF1 screen, dose response, cell-based, NIH3T3 R4, HSE-GFP and Tet-On RFP, cherry-pick, set 3 (AID 493085);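 further: cells heat shocked 2 h at 42 °C with doxycycline to induce reporters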
Settings: NIH3T3 R4 HSE-GFP/Tet-RFP reporter, fluorescence, 48 h; series mostly up to 19.5 µM

outcome, inactive:
COc1ccc(/C=N/NC(=O)CN(C)S(=O)(=O)c2ccc(NC(C)=O)cc2)cc1, COc1cc2cc(CN(C(=O)NC3CCCCC3)C3CCCC3)c(=O)[nH]c2cc1OC, CCOC(=O)c1c(C)n(C)c2ccc(OC)c(NC(=O)CN3CCSCC3)c12, COc1ccc(C(=O)C2CCCN(Cc3ccc(NC(C)=O)cc3)C2)cc1OC (stereo not drawn), Nc1nc(Cl)nc2c1ncn2C1CC(O)C(CO)O1 (stereo not drawn), Cc1oc(-c2cc3c(cc2Cl)OCO3)nc1CN1CCCC1c1ccc(F)cc1 (stereo not drawn), Cc1c(Cl)cccc1NC(=O)CS(=O)(=O)c1ccccc1, CC(C)n1cc(/C=N/Nc2ccc(C(=O)O)cc2)c2ccccc21, CCOC(=O)N1CCN(C(=O)C2CCN(Cc3ccc(OC)cc3OC)CC2)CC1, COc1cccc(-c2cccc(NC(=O)C3CCN(Cc4ccon4)CC3)c2)c1, Cc1ccnc(NS(=O)(=O)c2ccc(NC(=O)COc3ccccc3)cc2)n1, Cc1nc(C(=O)NNC(=O)c2cccc(Cl)c2)c(C(F)(F)F)o1, O=C(Cc1ccccc1)Nc1nc2ccccc2s1, N/C(CC(=O)Nc1ccc(F)cc1)=N\O, O=C(COc1ccccc1C(=O)O)Nc1ccc(SC(F)F)cc1, Cc1ccccc1C(=O)Nc1nnc(CC(=O)N/N=C/c2ccco2)s1, Cc1cc(C)nc(NC(=O)COc2cc(Cl)cc(Cl)c2)n1, COc1cccc(CC(=O)N[C@@H](CCSC)c2nc3ccccc3[nH]2)c1, CCOc1ccc(N=C(NN)c2ccc3ccccc3n2)cc1, O=[N+]([O-])c1ccccc1Nc1cccnc1, Cc1ccc(S(=O)(=O)c2ccc(Oc3ccccc3)cc2)cc1, O=C(NCc1ccccc1)C1CCCN(S(=O)(=O)c2cccc3nsnc23)C1 (stereo not drawn), Nc1nc(NCc2ccco2)nc(NC2CCCCC2)c1[N+](=O)[O-], Cc1nc2sc3c(NCc4ccco4)ncnc3c2c2c1COC(C)(C)C2, CC(C)CCc1c(O)nc(SCC(=O)N2CCCCCC2)[nH]c1=O, O=C(O)COc1ccc(/C=N/NC(=O)c2ccccc2Br)cc1, CCCc1cc(=O)oc2cc(C)cc(OCC(=O)NCCCn3ccnc3)c12, O=C(CC(Nc1ccccc1Cl)C(=O)OCC(=O)c1cccs1)c1ccccc1 (stereo not drawn), COc1ccc2oc(=O)c(N3C(=O)c4ccccc4C3=O)cc2c1, CC1(C)CC(NCc2ccc3c(c2)OCO3)CCO1 (stereo not drawn), COc1cc(C2NC(=O)NC(C)=C2C(=O)OCC2CCCO2)ccc1O (stereo not drawn), CCC1CCCCN1C(=O)c1cc2c(=O)n3cccc(C)c3nc2s1 (stereo not drawn), CN(C)c1ccc(C2Nc3ccccc3C(=O)N2CCCN2CCOCC2)cc1 (stereo not drawn), NC(=O)C1CCN(CC(=O)Nc2nc(-c3ccccc3)cs2)CC1, O=C(c1c(F)cccc1F)N1CCN(c2ccccc2F)CC1, Cc1cc(C(=O)NC2CCCN(Cc3ccc(Cl)cc3)C2)n(C)n1 (stereo not drawn), O=Cc1ccc(OC(=O)Cc2ccc(F)cc2)cc1, CC(=NCCc1ccccc1)C1=C(O)CSC1=O, COc1ccc(CNC(=O)C(=O)c2cn(CC(=O)N3CCOCC3)c3ccccc23)cc1, CC(=O)Nc1ccc(NC(=O)CSc2cn(CC(=O)N3CCOCC3)c3ccccc23)cc1, Cc1ccc(N2C(=O)c3ccccc3C2Nc2ccccc2F)nc1 (stereo not drawn), N#Cc1c(NC(=O)CSc2ncccn2)oc(-c2ccccc2)c1-c1ccccc1, Cc1ccc([N+](=O)[O-])cc1NC(=O)CSc1n[nH]c(-c2cccnc2)n1, CC(C)(C)OC(=O)C1C(=O)CC(C)(O)C(C(=O)OC(C)(C)C)C1c1cccnc1 (stereo not drawn), CCC(=O)N1CCc2cc(S(=O)(=O)NCCC(=O)Nc3ccccc3C)ccc21, Cc1onc(-c2ccccc2)c1C(=O)Nc1sc2c(c1C(N)=O)CCC2, C/C(CC(=O)Nc1ccc(N(C)C)cc1)=N\NC(=O)Cc1csc(N)n1, OC(COc1c(F)cc(Br)cc1F)CN1CCN(c2ccc(F)cc2)CC1 (stereo not drawn), COc1cccc(NC(=S)N(CCC(C)C)C2CCN(C(C)=O)CC2)c1, O=C1CCC(=O)N1CNc1ccccn1, CCn1c(=O)c(C(=O)Nc2ccccc2F)c(O)c2ccccc21, Cn1c(C(=O)NN)cc2cc(OCc3ccccc3)ccc21, COc1ccc(N2CC(C(=O)Nc3nnc(C4CCCCC4)s3)CC2=O)cc1 (stereo not drawn), COc1ccc2nc(NC(=O)CN3CCOCC3)sc2c1, O=C(c1ccc(F)cc1)N1CCCC(N2CCN(Cc3ccc4c(c3)OCO4)CC2)C1 (stereo not drawn), COc1nc(-c2ccccc2)c2cc(Br)ccc2n1, COc1ccc(OC(C)C(=O)N2CCC(C)CC2)cc1 (stereo not drawn), CCOC(=O)c1ccc(NC(=S)Nc2ccccc2N)cc1, CCOC(=O)c1ccc(NC(=O)Oc2ccccc2)cc1, COc1ccc(-n2c(-c3ccc(F)cc3)cnc2SCC(=O)NCc2ccco2)cc1, Cc1cc2cc(CCNC(=O)C(=O)c3c[nH]c4ccccc34)c(=O)[nH]c2cc1C, CC(c1ccccc1)N1CCN(C(=O)CCl)CC1 (stereo not drawn), O=C(Nc1ccc(Cl)cn1)c1ccc2c(Cl)c3c(nc2c1)CCC3, O=C(CSc1ccccc1)Nc1cccc(NC(=O)c2ccco2)c1, CC(=O)COc1ccccc1OC(=O)c1ccco1, N/C(=N\c1nc2ccccc2o1)NC(=O)c1ccc(Cl)cc1, Cc1nnc(N2C(=O)c3cccc4cccc(c34)C2=O)s1, COc1cccc(NC(=O)N2CCCC2C(=O)NC(C)C)c1 (stereo not drawn), COc1nn(-c2ccccc2)c(=O)c(Cl)c1Cl, CCOC(=O)c1cnn(-c2ccccc2)c1-n1cccc1, O=C(C1CCC(CNS(=O)(=O)c2cccc3cccnc23)CC1)N1CCCC1 (stereo not drawn), COc1c([N+](=O)[O-])c(=O)oc2ccccc12, CCC(=O)Nc1c(-c2ccc(Cl)cc2)c(=O)c2ccccc2n1C
